Results published in PubChem BioAssay.
For some assays here: Potency and affinity values are given separately. Calls of active or inactive are those of the source. Unless noted, how the calls were made is not given here.

What was measured:
[1] = antimalarial activity against Dd2 strain (AID 2302;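 active means growth inhibition above 50% at the single 2 µM test dose, taken to imply half-maximal potency below 2 µM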;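 further: 0% = DMSO untreated growth and 100% = chloroquine plus artemisinin killed control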); conditions: P. falciparum Dd2 in RBCs, LDH growth readout, 72 h; at 2 µM; active compounds read high
[2] = HepG2 cytotoxicity, primary screen, cytotoxicity control for P. falciparum antimalarial project, cell-based, ATP luminescence (AID 2303;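 active means inhibition above 50%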;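 further: 0% = DMSO wells and 100% = digitonin-killed cells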); conditions: HepG2 viability, 24-48 h, at 10 µM, active compounds read high
[3] = target: L-lactate dehydrogenase (Plasmodium falciparum (isolate CDC / Honduras)) (UniProt Q27743); test: PfLDH activity inhibition – cell lysate, 3D7 strain, counter-screen for P. falciparum growth inhibition project (AID 2304);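 further: 0% = vehicle and 100% = reference inhibitor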; conditions: P. falciparum 3D7 crude extract, LDH APAD/NBT absorbance; at 2 µM; active compounds read high
[4] = inhibition of 3D7 malaria parasite growth – strain 3D7 (AID 2306);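 further: 0% = DMSO wells and 100% = chloroquine plus artemisinin control wells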; conditions: P. falciparum 3D7 erythrocytic growth, LDH absorbance, 72 h; at 2 µM; active compounds read high
[5] = target: Calcium-dependent protein kinase 1 (Plasmodium falciparum (isolate 3D7)) (UniProt P62344); test: PfCDPK1 kinase inhibitors, biochemical, TCAMS library (AID 1159585; cut-off not given, nearly all actives have IC50 up to about 0.98 µM;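 further: inhibitors leave more ATP so luminescence rises with inhibition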); conditions: recombinant PfCDPK1, Kinase-Glo ATP depletion luminescence
[6] = target: Plasmodium falciparum protein kinase 6 (PK6, PF3D7_1337100) (UniProt Q8IDW1); test: PfPK6 kinase inhibitors, biochemical, TCAMS library (AID 1159586); conditions: recombinant PfPK6, Kinase-Glo ATP depletion luminescence
[7] = target: Protein kinase 7 (PK7), Plasmodium falciparum 3D7 (PF3D7_0213400) (UniProt Q7YTF7); test: inhibition of Plasmodium PK7 catalytic activity – biochemical, TCAMS antimalarial set, Kinase-Glo luminescence (AID 1159587); conditions: recombinant PfPK7, Kinase-Glo ATP depletion luminescence
[8] = target: Calcium-dependent protein kinase 4 (Plasmodium falciparum (isolate 3D7)) (UniProt Q8IBS5); test: PfCDPK4 kinase inhibitors, biochemical, TCAMS library (AID 1159588; cut-off not given, nearly all actives have IC50 up to about 0.91 µM); conditions: recombinant PfCDPK4, Kinase-Glo ATP depletion luminescence
Chain of Calcium-dependent protein kinase 4 (Plasmodium falciparum (isolate 3D7)) (Q8IBS5 whole entry, looked up): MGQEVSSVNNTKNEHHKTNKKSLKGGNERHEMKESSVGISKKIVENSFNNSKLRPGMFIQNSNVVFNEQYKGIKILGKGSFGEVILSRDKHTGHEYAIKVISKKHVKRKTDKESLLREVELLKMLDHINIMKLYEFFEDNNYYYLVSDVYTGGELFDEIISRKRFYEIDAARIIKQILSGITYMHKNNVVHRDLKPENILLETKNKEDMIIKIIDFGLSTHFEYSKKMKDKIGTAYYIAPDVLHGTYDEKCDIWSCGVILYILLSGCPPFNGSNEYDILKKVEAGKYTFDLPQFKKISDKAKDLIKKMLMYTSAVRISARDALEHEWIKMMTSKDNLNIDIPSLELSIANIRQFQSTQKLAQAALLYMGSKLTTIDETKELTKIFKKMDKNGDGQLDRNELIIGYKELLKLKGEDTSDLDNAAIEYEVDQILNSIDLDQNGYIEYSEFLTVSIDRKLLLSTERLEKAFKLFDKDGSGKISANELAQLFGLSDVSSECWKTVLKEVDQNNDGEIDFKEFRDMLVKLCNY

Chain of Plasmodium falciparum protein kinase 6 (PK6, PF3D7_1337100) (Q8IDW1 1-305): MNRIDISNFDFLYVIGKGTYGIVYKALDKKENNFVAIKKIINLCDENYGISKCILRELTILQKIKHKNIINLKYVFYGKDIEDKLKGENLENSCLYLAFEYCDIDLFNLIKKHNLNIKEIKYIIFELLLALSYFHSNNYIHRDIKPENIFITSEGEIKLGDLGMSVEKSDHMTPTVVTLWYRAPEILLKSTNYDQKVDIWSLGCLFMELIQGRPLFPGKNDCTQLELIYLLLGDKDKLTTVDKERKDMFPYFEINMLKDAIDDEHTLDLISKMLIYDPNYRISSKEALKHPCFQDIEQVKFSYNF
Chain of Protein kinase 7 (PK7), Plasmodium falciparum 3D7 (PF3D7_0213400) (Q7YTF7 1-343): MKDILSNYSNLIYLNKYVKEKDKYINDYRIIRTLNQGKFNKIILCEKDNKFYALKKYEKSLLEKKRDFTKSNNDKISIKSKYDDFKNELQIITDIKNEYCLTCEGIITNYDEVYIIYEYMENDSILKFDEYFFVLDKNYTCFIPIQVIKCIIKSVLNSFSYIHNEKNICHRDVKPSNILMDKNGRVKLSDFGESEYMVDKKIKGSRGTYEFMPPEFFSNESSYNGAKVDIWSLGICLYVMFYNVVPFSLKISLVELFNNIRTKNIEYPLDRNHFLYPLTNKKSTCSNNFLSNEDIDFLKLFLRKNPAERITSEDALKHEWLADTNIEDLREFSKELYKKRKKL
Chain of Calcium-dependent protein kinase 1 (Plasmodium falciparum (isolate 3D7)) (P62344 whole entry, looked up): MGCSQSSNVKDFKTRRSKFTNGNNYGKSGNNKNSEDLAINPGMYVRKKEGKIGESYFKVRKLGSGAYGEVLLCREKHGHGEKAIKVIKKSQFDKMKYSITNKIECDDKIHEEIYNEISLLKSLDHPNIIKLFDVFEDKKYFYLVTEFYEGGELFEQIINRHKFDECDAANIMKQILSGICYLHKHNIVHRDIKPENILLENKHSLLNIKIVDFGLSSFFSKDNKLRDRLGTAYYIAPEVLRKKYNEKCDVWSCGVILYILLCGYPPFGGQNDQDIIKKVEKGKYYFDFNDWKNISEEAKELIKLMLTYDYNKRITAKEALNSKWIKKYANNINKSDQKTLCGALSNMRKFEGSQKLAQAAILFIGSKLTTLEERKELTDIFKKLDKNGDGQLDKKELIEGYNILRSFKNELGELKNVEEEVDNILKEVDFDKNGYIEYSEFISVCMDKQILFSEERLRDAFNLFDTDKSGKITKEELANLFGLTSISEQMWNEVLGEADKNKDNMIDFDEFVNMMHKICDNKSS
Chain of L-lactate dehydrogenase (Plasmodium falciparum (isolate CDC / Honduras)) (Q27743 whole entry, looked up): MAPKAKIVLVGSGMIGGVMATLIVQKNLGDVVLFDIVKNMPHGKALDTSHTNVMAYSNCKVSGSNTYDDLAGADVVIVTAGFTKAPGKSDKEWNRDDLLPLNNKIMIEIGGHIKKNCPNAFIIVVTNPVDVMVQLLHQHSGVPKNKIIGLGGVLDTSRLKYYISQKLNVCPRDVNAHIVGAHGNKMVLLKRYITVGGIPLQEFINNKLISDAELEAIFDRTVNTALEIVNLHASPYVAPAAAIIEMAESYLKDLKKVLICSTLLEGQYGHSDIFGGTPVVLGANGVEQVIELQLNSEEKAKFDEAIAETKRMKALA

O=C(Nc1ccc(Cl)c(Cl)c1)Nc1cc(C(F)(F)F)ccc1Cl
inactive: inhibition [2] -1% | inhibition [3] -4% | outcome [5] | outcome [6] | outcome [7] | outcome [8]
active: growth inhibition [1] 85% | growth inhibition [4] 101%

CC[C@H](C)CNC(=O)c1cccc(-c2cccc(CN3CCC(N4CCCC4)CC3)c2)n1
inactive: inhibition [2] 9% | inhibition [3] 1% | outcome [5] | outcome [6] | outcome [7] | outcome [8]
active: growth inhibition [1] 86% | growth inhibition [4] 101%

CN(C)CCNc1cc(-c2cccnc2)nc(-c2ccncc2)n1
active: growth inhibition [1] 98% | growth inhibition [4] 100%
inactive: inhibition [2] 33% | inhibition [3] -5% | outcome [5] | outcome [6] | outcome [7] | outcome [8]

COc1ccc(Nc2nccc(-c3c(-c4cccc(NC(=O)c5c(F)cccc5F)c4)nn4ccccc34)n2)cc1Cl
inactive: inhibition [3] -1% | outcome [5] | outcome [6] | outcome [7] | outcome [8]
active: growth inhibition [1] 71% | inhibition [2] 61% | growth inhibition [4] 95%

CO/C(=C\C=C\c1cc2cc(Cl)c(Cl)cc2[nH]1)C(=O)NCCCN1CCN(c2cccc(CCO)c2)CC1
inactive: growth inhibition [1] 32% | inhibition [3] -1% | outcome [5] | outcome [6] | outcome [7] | outcome [8]
active: inhibition [2] 61% | growth inhibition [4] 101%

CNc1ccc(CNCc2ccc(-c3ccc(-c4nc5ccc(C(F)(F)F)cc5[nH]4)cc3)cc2)cc1
active: growth inhibition [1] 98% | inhibition [2] 53% | growth inhibition [4] 101%
inactive: inhibition [3] -3% | outcome [5] | outcome [6] | outcome [7] | outcome [8]

O=[N+]([O-])c1ccc2ncnc(Nc3ccc(F)c(Cl)c3)c2c1
inactive: inhibition [2] -1% | inhibition [3] 0% | outcome [5] | outcome [6] | outcome [7] | outcome [8]
active: growth inhibition [1] 65% | growth inhibition [4] 100%

O=C(Nc1cccc(CN2CCCN(Cc3ccccc3)CC2)c1)c1ccc(Cl)c(Cl)c1
inactive: growth inhibition [1] 16% | inhibition [2] 23% | inhibition [3] -6% | outcome [5] | outcome [6] | outcome [7] | outcome [8]
active: growth inhibition [4] 95%

Cc1onc(-c2ccccc2)c1C(=O)Nc1nc(-c2ccccn2)nc2ccsc12
active: growth inhibition [1] 78% | growth inhibition [4] 97%
inactive: inhibition [2] 23% | inhibition [3] -4% | outcome [5] | outcome [6] | outcome [7] | outcome [8]

CO/C(=C\C=C\c1cc2cc(Cl)c(Cl)cc2[nH]1)C(=O)NCCCN1CCN(c2ccncc2)CC1
active: growth inhibition [1] 96% | growth inhibition [4] 98%
inactive: inhibition [2] 12% | inhibition [3] 4% | outcome [5] | outcome [6] | outcome [7] | outcome [8]

Cc1cc(N2CCOCC2)nc2ccc(NC(=O)c3cccc([N+](=O)[O-])c3)cc12
inactive: growth inhibition [1] 37% | inhibition [2] 0% | inhibition [3] 0% | outcome [5] | outcome [6] | outcome [7] | outcome [8]
active: growth inhibition [4] 97%

O=C(C=Cc1cn(-c2ccccc2)nc1-c1ccccc1)N1CCN(c2ccncc2)CC1
inactive: growth inhibition [1] 20% | inhibition [2] 11% | inhibition [3] 2% | outcome [5] | outcome [6] | outcome [7] | outcome [8]
active: growth inhibition [4] 90%

CCCc1ccc(S(=O)(=O)Nc2ccc3c(c2)CCC3)cc1
active: growth inhibition [4] 96%
inactive: growth inhibition [1] -1% | inhibition [2] 8% | inhibition [3] 1% | outcome [5] | outcome [6] | outcome [7] | outcome [8]

CCOc1cc(C)ccc1C1CCN(CCCCNC(=O)c2coc(-c3ccc(Cl)cc3)c2)CC1
active: growth inhibition [4] 92%
inactive: growth inhibition [1] 30% | inhibition [2] 34% | inhibition [3] -3% | outcome [5] | outcome [6] | outcome [7] | outcome [8]

COc1ccc2nccc([C@@H](O)CN3CCC(NCc4cc5cccc6c5n(c4=O)CCC6)CC3)c2c1
active: growth inhibition [1] 97% | growth inhibition [4] 98%
inactive: inhibition [2] 33% | inhibition [3] 1% | outcome [5] | outcome [6] | outcome [7] | outcome [8]

Cc1cccc2[nH]c(-c3cccc(-c4cccc(CNCc5cccc(N)c5)c4)c3)nc12
inactive: inhibition [2] 14% | inhibition [3] 1% | outcome [5] | outcome [6] | outcome [7] | outcome [8]
active: growth inhibition [1] 73% | growth inhibition [4] 101%

Cc1cccc2[nH]c(-c3ccc(-c4cccc(CNCC5CCCO5)c4)cc3)nc12 (stereo unspecified)
inactive: inhibition [2] 18% | inhibition [3] -5% | outcome [5] | outcome [6] | outcome [7] | outcome [8]
active: growth inhibition [1] 50% | growth inhibition [4] 101%

Cc1ccc(N2C(=O)C3C(C2=O)[C@]2(c4ccccc4)C(=O)[C@@]3(c3ccccc3)C(c3ccccc3)=C2c2ccccc2)c(C)c1 (stereo partly specified)
active: growth inhibition [1] 96% | growth inhibition [4] 96%
inactive: inhibition [2] 3% | inhibition [3] 6% | outcome [5] | outcome [6] | outcome [7] | outcome [8]

O=C(NCCc1ccccc1F)c1ccc(N2CCN(c3ccncc3)CC2)cn1
active: growth inhibition [4] 93%
inactive: growth inhibition [1] 18% | inhibition [2] 8% | inhibition [3] -2% | outcome [5] | outcome [6] | outcome [7] | outcome [8]

COc1cccc(C(=O)Nc2ccc(Nc3nc(C)cc(N(C)C)n3)cc2)c1
inactive: growth inhibition [1] 33% | inhibition [2] 1% | inhibition [3] -2% | outcome [5] | outcome [6] | outcome [7] | outcome [8]
active: growth inhibition [4] 92%

CN1CCC(NCc2ccc(-c3cccc(-c4nc5ccccc5[nH]4)c3)cc2)CC1
inactive: inhibition [3] -5% | outcome [5] | outcome [6] | outcome [7] | outcome [8]
active: growth inhibition [1] 96% | inhibition [2] 50% | growth inhibition [4] 100%

COc1ccc(-c2ccc(NC(=O)c3cccc(Cl)c3)cc2)cc1CN1CCN(C)CC1
active: growth inhibition [4] 90%
inactive: growth inhibition [1] 33% | inhibition [2] 42% | inhibition [3] -2% | outcome [5] | outcome [6] | outcome [7] | outcome [8]

O=C(Nc1ccc2c(c1)CCC2)c1nc(N2CCN(c3ccncc3)CC2)ccc1Cl
inactive: inhibition [3] -1% | outcome [5] | outcome [6] | outcome [7] | outcome [8]
active: growth inhibition [1] 97% | inhibition [2] 55% | growth inhibition [4] 101%

c1ccc(Oc2ccc(Nc3ccnc4cc(-c5csc(CNCCN6CCOCC6)n5)ccc34)cc2)cc1
inactive: inhibition [2] -1% | inhibition [3] 0% | outcome [5] | outcome [6] | outcome [7] | outcome [8]
active: growth inhibition [1] 99% | growth inhibition [4] 101%

CCN(CCCN1CCCCC1)c1cc(C)nc(Nc2ccc(OC)cc2)n1
active: growth inhibition [4] 100%
inactive: growth inhibition [1] 24% | inhibition [2] 23% | inhibition [3] -6% | outcome [5] | outcome [6] | outcome [7] | outcome [8]

O=C(Nc1ccc(Cl)c(Cl)c1)N1CCC(NCc2cccc([N+](=O)[O-])c2)CC1
inactive: growth inhibition [1] 12% | inhibition [2] 8% | inhibition [3] 2% | outcome [5] | outcome [6] | outcome [7] | outcome [8]
active: growth inhibition [4] 97%

COc1ccc(-c2nc(-c3ccc([N+](=O)[O-])cc3)no2)cc1OC
active: growth inhibition [4] 96%
inactive: growth inhibition [1] -5% | inhibition [2] 14% | inhibition [3] -1% | outcome [5] | outcome [6] | outcome [7] | outcome [8]

Cc1cc(NCCCCCCN)nc(Nc2ccc(Cl)cc2)n1
inactive: growth inhibition [1] 26% | inhibition [2] 25% | inhibition [3] 1% | outcome [5] | outcome [6] | outcome [7] | outcome [8]
active: growth inhibition [4] 100%

COc1c(O)cc2oc(-c3ccc(O)cc3)cc(=O)c2c1O
active: growth inhibition [4] 96%
inactive: growth inhibition [1] 0% | inhibition [2] 6% | inhibition [3] -1% | outcome [5] | outcome [6] | outcome [7] | outcome [8]

CNCc1cccc2[nH]c(-c3ccc(Cc4cc(Cl)ccc4OCC(C)C)o3)nc12
inactive: growth inhibition [1] 23% | inhibition [2] 20% | inhibition [3] 0% | outcome [5] | outcome [6] | outcome [7] | outcome [8]
active: growth inhibition [4] 97%

Clc1cc(Cl)c2cc(CN[C@H]3CCC[C@@H]3CNc3nc4ccccc4[nH]3)[nH]c2c1
active: growth inhibition [1] 58% | inhibition [2] 85% | growth inhibition [4] 99%
inactive: inhibition [3] -1% | outcome [5] | outcome [6] | outcome [7] | outcome [8]

Cc1[nH]c(C)c(-c2ccc(-c3cc(C(F)(F)F)cc(C(F)(F)F)c3)nc2)c(=O)c1Br
inactive: inhibition [2] 18% | inhibition [3] 0% | outcome [5] | outcome [6] | outcome [7] | outcome [8]
active: growth inhibition [1] 96% | growth inhibition [4] 98%

COc1cc2nc(N3CCC(CNC(=O)c4ccc(-c5cccc(C#N)c5)cc4)CC3)nc(N)c2cc1OC
inactive: inhibition [2] 18% | inhibition [3] 6% | outcome [5] | outcome [6] | outcome [7] | outcome [8]
active: growth inhibition [1] 100% | growth inhibition [4] 100%

Brc1cc(CNCCCNc2nc3ccccc3[nH]2)sc1Br
active: growth inhibition [4] 100%
inactive: growth inhibition [1] 21% | inhibition [2] 10% | inhibition [3] 8% | outcome [5] | outcome [6] | outcome [7] | outcome [8]

O=C(/C=C/c1ccc(Cl)c(Cl)c1)N1CCC(CN2CCC(c3c[nH]c4cnccc34)CC2)CC1
active: growth inhibition [1] 100% | growth inhibition [4] 102%
inactive: inhibition [2] 39% | inhibition [3] 7% | outcome [5] | outcome [6] | outcome [7] | outcome [8]

Cc1ccc(-c2cc(C(=O)Nc3ccc(S(=O)(=O)N(C)Cc4ccccc4)cc3)[nH]n2)c(O)c1
inactive: inhibition [2] 34% | inhibition [3] -1% | outcome [5] | outcome [6] | outcome [7] | outcome [8]
active: growth inhibition [1] 67% | growth inhibition [4] 99%

Cc1cccc2[nH]c(-c3ccc(-c4ccc(CNCC(C)C)cc4)cc3)nc12
inactive: inhibition [2] 14% | inhibition [3] -1% | outcome [5] | outcome [6] | outcome [7] | outcome [8]
active: growth inhibition [1] 90% | growth inhibition [4] 100%
